# From PubChem BioAssay
# Calls of active or inactive are those of the source. How the calls were made is not given here.
# Target: Pantothenate synthetase (Mycobacterium tuberculosis (strain ATCC 25618 / H37Rv)) (UniProt P9WIL5)
# Test: Recombinant Mtb pantothenate synthetase (PanC) inhibitors, coupled enzyme, confirmatory (AID 375);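 further: 0% = full reaction with vehicle and 100% = no enzyme background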
# Details: coupled enzyme assay; at 10 µM, hits give high values
# Chain of Pantothenate synthetase (Mycobacterium tuberculosis (strain ATCC 25618 / H37Rv)) (P9WIL5 whole entry, looked up): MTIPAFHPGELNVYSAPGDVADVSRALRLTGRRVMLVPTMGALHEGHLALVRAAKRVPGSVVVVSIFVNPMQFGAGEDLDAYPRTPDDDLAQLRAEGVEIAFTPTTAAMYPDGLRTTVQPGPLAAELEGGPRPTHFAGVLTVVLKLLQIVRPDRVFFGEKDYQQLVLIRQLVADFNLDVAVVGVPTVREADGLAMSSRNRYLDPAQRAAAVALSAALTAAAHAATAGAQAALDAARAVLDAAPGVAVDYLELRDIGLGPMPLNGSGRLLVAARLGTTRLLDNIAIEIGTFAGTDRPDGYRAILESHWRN
row,Structure (SMILES),inhibition
1,Cn1c(=O)c2c(ncn2CCO)n(C)c1=O,1% (inactive)
2,CCOC(=O)C(CC)Sc1nc2c(c(=O)[nH]c(=O)n2C)n1C/C=C(/C)Cl (configuration not stated),8% (inactive)
3,CCOC(=O)N1CCN(c2c(NCC3CCN(Cc4cccc(C)c4)CC3)c(=O)c2=O)CC1,4% (inactive)
4,COc1cc2c(cc1OC)CN(C(=O)CSc1nc3[nH]ncc3c(=O)n1-c1ccccc1)CC2,2% (inactive)
5,COc1cccc(-n2c(SC3CCOC3=O)nc3ccccc3c2=O)c1 (configuration not stated),2% (inactive)
6,Cc1c(NC(=O)Cn2nc(C(=O)O)c3ccccc3c2=O)c(=O)n(-c2ccccc2)n1C,0% (inactive)
7,CCOc1cc(C2C(C#N)=C(N)OC(C)=C2C(C)=O)cc(Br)c1O (configuration not stated),1% (inactive)
8,COc1ccc(C(=O)c2ccc(OC)c(N)c2)cc1N,0% (inactive)
9,COC(=O)C1=C(C)Nc2nnnn2C1c1cccs1 (configuration not stated),8% (inactive)
10,CCOC(=O)CN1C(=O)C2(OCCCO2)c2ccccc21,1% (inactive)
11,COc1cccc(-c2nnc(SCC(N)=O)n2-c2ccc(Cl)cc2)c1,0% (inactive)
12,CCCCn1cnc2c(cnn2-c2ccc(Cl)cc2)c1=O,6% (inactive)
13,Cn1c(=O)c2nc(Cl)n(Cc3ccc(Cl)cc3Cl)c2n(C)c1=O,6% (inactive)
14,COc1ccccc1NC1=NC(c2ccc(Cl)cc2)N=C(N)N1 (configuration not stated),0% (inactive)
15,Cn1c(=O)c(C(=O)Nc2cccnc2)c(O)c2ccccc21,5% (inactive)
16,O=C(Cn1nc(C(F)(F)F)c2c1CCCC2)NCCN1CCOCC1,5% (inactive)
17,O=C(O)C1CC(=O)N(c2ccc(Br)cc2)C1 (configuration not stated),0% (inactive)
18,COc1ccccc1NC(=O)C1=C(C)NC(SCC(=O)c2ccc(C)cc2)=C(C#N)C1c1ccco1 (configuration not stated),0% (inactive)
19,COc1ccccc1N1CCN(c2cc(N3CCCC3)nc(C)n2)CC1,0% (inactive)
20,Cc1cc(C)c2c(n1)nn1c(N3CCN(c4cccc(Cl)c4)CC3)cc(C)nc21,5% (inactive)
21,COc1ccc(NC(=O)CSc2nnc(Cc3cccn3C)n2-c2ccc(F)cc2)cc1OC,0% (inactive)
22,O=C(NC12CC3CC(CC(C3)C1)C2)C1CCCN1C(=O)NC1CCCCC1 (configuration not stated),0% (inactive)
23,COc1cc2c(cc1OC)C(c1cc(OC)c(OC)c(OC)c1)NCC2 (configuration not stated),0% (inactive)
24,COc1ccccc1CC(=O)NCc1ccc2c(c1)OCO2,0% (inactive)
25,COc1cccc(-c2nc(-c3ccc(NC(=O)Cc4ccccc4OC)cc3)no2)c1,11% (inactive)
26,COc1ccc(OC)c(S(=O)(=O)N2CCC(C(=O)NCC3CCCO3)CC2)c1 (configuration not stated),7% (inactive)

row,Structure (SMILES),inhibition
1,Oc1ccc(N2CCN(C(c3ccncc3)c3nnnn3C3CCCC3)CC2)cc1 (configuration not stated),11% (inactive)
2,Cc1ccc(Cn2nnnc2CN2CCC(O)(c3ccccc3F)CC2)cc1,0% (inactive)
3,O=C(CC(Cc1ccccc1)C(=O)O)NCCc1ccc2c(c1)OCO2 (configuration not stated),1% (inactive)
4,CCC1(CC)NC(=O)NC1=O,0% (inactive)
5,O=C(c1ccco1)N1CCN(S(=O)(=O)c2ccc(C3CCCCC3)cc2)CC1,3% (inactive)
6,Cc1nn(C(=O)c2ccc3c(c2)OCO3)c(N)c1-c1ccccc1,0% (inactive)
7,CCOc1cccc(-n2nnnc2-c2ccc(OC)cc2)c1,9% (inactive)
8,O=C(Cn1c(=O)oc2ccccc21)Nc1ccc(S(=O)(=O)N2CCCCC2)cc1,0% (inactive)
9,CC(=O)Nc1ccc(OC(=O)c2cccnc2)cc1,0% (inactive)
10,O=C(CSc1nnc(-c2ccco2)n1CC1CCCO1)NC1CCCC1 (configuration not stated),0% (inactive)
11,Cc1ccc(CSC2=NCCN2C(=O)C2CC2)cc1,2% (inactive)
12,CN1CCc2c(sc3c2C(=O)NC(c2cccc(OC(=O)c4cccs4)c2)N3)C1 (configuration not stated),0% (inactive)
13,Cn1c2c(c(=O)n(C)c1=O)CN(CCCN1CCOCC1)CN2,0% (inactive)
14,COc1ccc(NC(=O)c2oc3ccc(S(=O)(=O)N4CCC5(CC4)OCCO5)cc3c2C)cc1,6% (inactive)
15,COc1cc(OC)cc(C(=O)N2c3ccc(F)cc3CCC2C)c1 (configuration not stated),0% (inactive)
16,CC(C)[N+](C)(CCOC(=O)C1c2ccccc2Oc2ccccc21)C(C)C,0% (inactive)
17,CC(C)(C)OC(=O)N1CCC(C(=O)N2CCCCCC2)CC1,5% (inactive)
18,O=C(C1CCC(N2C(=O)C3CC=CCC3C2=O)CC1)N1CCCCC1 (configuration not stated),1% (inactive)
19,Cc1ccc(C)c(CSc2nnc(CCN)o2)c1,0% (inactive)
20,CCOC(=O)CSc1nc2ccccc2c(=O)n1NC(=O)c1ccccc1,1% (inactive)
21,Nc1nc(NCc2ccco2)nn1-c1ccccc1,0% (inactive)
22,c1cc2c(cc1Nc1nc(-c3ccc4c(c3)OCO4)cs1)OCCO2,4% (inactive)
23,Cc1nn(-c2ccccc2)c2[nH]c(C(F)(F)F)cc(=O)c12,1% (inactive)
24,COc1ccc(-c2cnc(SCC(=O)Nc3ccc4c(c3)OCO4)n2Cc2ccco2)cc1,0% (inactive)
25,CCOC(=O)C1CCCN(C(=O)c2cc3c(C)nc4ccccc4c3o2)C1 (configuration not stated),7% (inactive)
26,S=c1[nH]nc(-c2ccco2)n1-c1cccc2ccccc12,0% (inactive)

row,Structure (SMILES),inhibition
1,CC(C)OC(=O)c1ccc(OC(=O)c2cccnc2)cc1,0% (inactive)
2,COc1ccc(-c2noc(CN(C(=O)C(C)(C)C)C(C)C)n2)cc1,0% (inactive)
3,Cc1ccc(SCc2[nH]nc3c2C(c2ccc(C)o2)C(C#N)=C(N)O3)cc1 (configuration not stated),3% (inactive)
4,CCOC(=O)/C=C1\CC(=O)Nc2nonc2N1,4% (inactive)
5,O=C(CSc1nnc2scc(-c3ccccc3)n12)Nc1nsc(-c2ccccc2)n1,1% (inactive)
6,O=C(c1csc2ccccc12)N1CCCCCC1,2% (inactive)
7,COC(=O)CSc1nc(C)c(C(C)=O)cc1C#N,10% (inactive)
8,CCCCC(CC)C(=O)Nc1ccc(Cl)cn1 (configuration not stated),8% (inactive)
9,O=S1(=O)C=C(Oc2ccc(F)cc2)c2ccccc21,4% (inactive)
10,CCCn1c(-c2ccc(F)cc2)cnc1SCC(=O)O,0% (inactive)
11,Cc1ccc(-c2cc(C(=O)N3CCCC3)no2)cc1,0% (inactive)
12,c1ccc2c(c1)C(=Nn1cnnc1)c1ccccc1-2,0% (inactive)
13,CC(=O)NC(C)C(=O)OCC(=O)Nc1ccc(Br)cc1 (configuration not stated),0% (inactive)
14,CCc1nnc(NC(=O)CSc2nnc(-c3cc4ccccc4cc3O)n2CC)s1,6% (inactive)
15,CCCCCCc1ccc(-c2ncc(N)cn2)cc1,0% (inactive)
16,CCOC(=O)CSC1=C(C#N)C(c2ccc3c(c2)OCO3)CC(=O)N1 (configuration not stated),0% (inactive)
17,FC(F)(F)c1nnc2ccc(NCn3nnc4ccccc43)nn12,3% (inactive)
18,Cn1nc(C(C)(C)C)cc1C(=O)NCc1ccc(N2CCCC2=O)cc1,0% (inactive)
19,COc1ccc(-c2noc(CSc3nc4ccccc4c(=O)n3-c3ccccc3)n2)cc1OC,1% (inactive)
20,Cc1ccc2c(Cl)cc(Cl)c(OCc3c(C)noc3C)c2n1,0% (inactive)
21,CCOCCCNC(=O)c1c[nH]c2ccc(S(=O)(=O)Nc3cccc(OC)c3)cc2c1=O,0% (inactive)
22,CCCNC(=O)CS(=O)(=O)Cc1nc(-c2cccc(OC)c2)oc1C,0% (inactive)
23,CCOC(=O)c1cc2sccc2n1Cc1ccccc1,1% (inactive)
24,Cc1nc(-c2ccccc2)sc1C(N)=O,0% (inactive)
25,COc1ccc(-n2c(SCC(=O)c3c(N)n(C)c(=O)n(C)c3=O)nc3ccccc32)cc1,0% (inactive)
26,C[N+]12CCC(CC1)C(OC(=O)C(O)(c1ccccc1)c1ccccc1)C2 (configuration not stated),0% (inactive)

row,Structure (SMILES),inhibition
1,CCn1nc(C)c(NC(=O)c2cc(Br)ccc2Cl)c1C,15% (inactive)
2,COCCOC(=O)C1=C(C)Nc2ncnn2C1c1ccc(F)cc1 (configuration not stated),0% (inactive)
3,Cc1occc1C(=O)Nc1cccc2ccccc12,0% (inactive)
4,Cc1cccc(N(CC(N)=O)S(C)(=O)=O)c1C,0% (inactive)
5,OCCn1c(-c2ccc3c(c2)OCO3)csc1=Nc1ccccc1,1% (inactive)
6,O=C1CSC(c2cccc(F)c2)N1c1ccccc1F (configuration not stated),2% (inactive)
7,Cc1nc2ccccn2c1/C(O)=C1\C(=O)C(=O)N(CCCN(C)C)C1c1ccc(F)cc1 (configuration not stated),4% (inactive)
8,O=C(CN1CCN(C(=O)c2ccccc2)CC1)Nc1ncc(Br)cc1Br,0% (inactive)
9,O=C(O)C1C2C=CC(O2)C1C(=O)NCc1ccc(Cl)cc1 (configuration not stated),13% (inactive)
10,COCC(=O)Nc1sc2c(c1C(=O)OC)CCC(C)C2 (configuration not stated),6% (inactive)
11,O=C(COC(=O)C1CC1)c1c[nH]c2ccccc12,1% (inactive)
12,CCCn1c(N2CCN(CC(=O)Nc3ccc4c(c3)OCCO4)CC2)nc2ccccc21,6% (inactive)
13,Cc1ccccc1OCc1nc2ccccc2c(=O)n1/N=C/c1ccco1,0% (inactive)
14,O=C(CN1C(=O)CCS(=O)(=O)c2ccccc21)NCc1ccc(F)cc1,3% (inactive)
15,Cc1onc(-c2ccccc2)c1C(=O)Nc1ccc(S(=O)(=O)N2CCCCC2)cc1,0% (inactive)
16,Cn1c(=O)c(-c2ccccc2)nn2c3ccccc3nc12,0% (inactive)
17,COc1ccc(N2CCN(C(=O)CSc3nnc(Cn4nnc5ccccc54)n3C)CC2)cc1,0% (inactive)
18,COCCNC(=O)CN1CCN(Cc2cccc(Cl)c2)C1=O,0% (inactive)
19,COc1ccc(-c2coc3c(CN4CCCCC4)c(O)c(CN4CCCCC4)c(O)c3c2=O)cc1,0% (inactive)
20,Cc1nnc2n(Cc3ccccc3)c(=O)c3c4c(sc3n12)COC(C(C)C)C4 (configuration not stated),0% (inactive)
21,CN1CCN(c2nc3c(c(=O)[nH]c(=O)n3C)n2CCSc2nc3ccccc3s2)CC1,8% (inactive)
22,Nc1ccc(Sc2nnnn2-c2ccccc2)c(Cl)c1,6% (inactive)
23,COc1ccc(C2C(C(=O)NCCN3CCOCC3)c3ccccc3C(=O)N2C2CCCCC2)cc1 (configuration not stated),0% (inactive)
24,COCCNC(=O)C(c1ccc(C)o1)N(Cc1ccc(F)cc1)C(=O)Cn1nnc2ccccc21 (configuration not stated),8% (inactive)
